# Experimental data published in PubChem BioAssay (NCATS).
# Inconclusive results are not listed. Where a call stands in place of a potency, no number is given. The source made the active and inactive calls. Unless noted, calls come from the whole dose curve; as a rule, active = well fitted inhibition curve with a large enough effect; inconclusive = small, poorly fitted or top-dose-only effect; inactive = flat fitted curve, though single readings scatter.
# Assays:
# [1] = S16 Schwann cell PMP22 intronic element beta-lactamase assay (AID 624044; calls by dose curve; note: nearly all actives have a fitted effect of over 15% in size)
# In short: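 Beta-lactamase reporter under a PMP22 intronic regulatory element in stable S16 rat Schwann cells; 24 h compound exposure. 460 nm blue signal normalized between DMSO (0%) and potassium clavulanate, with 535 nm FRET tracking viability; curves classed by r2 and response.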
# 3D7 = assay: qHTS profiling for inhibitors of Plasmodium falciparum proliferation (AID 504749); note: nearly all actives have a fitted effect of over 60% in size; note: potency is the fitted concentration of half-maximal effect; settings: P. falciparum in erythrocytes, SYBR Green DNA, 72 h; series mostly up to 28.7 µM
# In short: (§1)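 In a 72 h erythrocytic culture (37 C, humidified, 5% CO2) at 2.5% hematocrit and 0.3% starting parasitemia, compounds were tested; SYBR Green I in detergent lysis buffer stained parasite DNA overnight.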
# AA1029 = assay: as above; settings: P. falciparum in erythrocytes, SYBR Green DNA, 72 h; series mostly up to 28.7 µM
# In short: as §1
# ATS95 = assay: as above; settings: P. falciparum in erythrocytes, SYBR Green DNA, 72 h; series mostly up to 28.7 µM
# In short: as §1
# CP217 = assay: as above; settings: P. falciparum in erythrocytes, SYBR Green DNA, 72 h; series mostly up to 28.7 µM
# In short: as §1
# CP252 = assay: as above; settings: P. falciparum in erythrocytes, SYBR Green DNA, 72 h; series mostly up to 28.7 µM
# In short: as §1
# CP260 = assay: as above; settings: P. falciparum in erythrocytes, SYBR Green DNA, 72 h; series mostly up to 28.7 µM
# In short: as §1
# CP265 = assay: as above; settings: P. falciparum in erythrocytes, SYBR Green DNA, 72 h; series mostly up to 28.7 µM
# In short: as §1
# DIV14 = assay: as above; settings: P. falciparum in erythrocytes, SYBR Green DNA, 72 h; series mostly up to 28.7 µM
# In short: as §1
# GB4 = assay: as above; settings: P. falciparum in erythrocytes, SYBR Green DNA, 72 h; series mostly up to 28.7 µM
# In short: as §1
# N140 = assay: as above; settings: P. falciparum in erythrocytes, SYBR Green DNA, 72 h; series mostly up to 28.7 µM
# In short: as §1
# PAD = assay: as above; settings: P. falciparum in erythrocytes, SYBR Green DNA, 72 h; series mostly up to 28.7 µM
# In short: as §1
# PC26 = assay: as above; settings: P. falciparum in erythrocytes, SYBR Green DNA, 72 h; series mostly up to 28.7 µM
# In short: as §1
# ATS189 = assay: as above; settings: P. falciparum in erythrocytes, SYBR Green DNA, 72 h; series mostly up to 28.7 µM
# In short: as §1
# CP192 = assay: as above; settings: P. falciparum in erythrocytes, SYBR Green DNA, 72 h; series mostly up to 28.7 µM
# In short: as §1
# CP262 = assay: as above; settings: P. falciparum in erythrocytes, SYBR Green DNA, 72 h; series mostly up to 28.7 µM
# In short: as §1
# ECU = assay: as above; settings: P. falciparum in erythrocytes, SYBR Green DNA, 72 h; series mostly up to 28.7 µM
# In short: as §1
# P93_24 = assay: as above; settings: P. falciparum in erythrocytes, SYBR Green DNA, 72 h; series mostly up to 28.7 µM
# In short: as §1
# PC49 = assay: as above; settings: P. falciparum in erythrocytes, SYBR Green DNA, 72 h; series mostly up to 28.7 µM
# In short: as §1
# SC27B = assay: as above; settings: P. falciparum in erythrocytes, SYBR Green DNA, 72 h; series mostly up to 28.7 µM
# In short: as §1
Compound,outcome [1],Potency (3D7),Potency (AA1029),Potency (ATS95),Potency (CP217),Potency (CP252),Potency (CP260),Potency (CP265),Potency (DIV14),Potency (GB4),Potency (N140),Potency (PAD),Potency (PC26),Potency (ATS189),Potency (CP192),Potency (CP262),Potency (ECU),Potency (P93_24),Potency (PC49),Potency (SC27B)
C[C@H]1C[C@@H]2[C@H]3CCC4=CC(=O)C=C[C@@]4(C)[C@@]3(Cl)[C@@H](O)C[C@]2(C)[C@]1(OC(=O)c1ccco1)C(=O)CCl,inactive,3.98 µM (active),3.16 µM (active),3.16 µM (active),3.98 µM (active),inactive,3.98 µM (active),3.55 µM (active),5.1 µM (active),6.42 µM (active),3.55 µM (active),3.98 µM (active),6.42 µM (active),–,–,–,–,–,–,–
C[C@@H]1C[C@H]2[C@H]3C[C@@H](F)C4=CC(=O)C=C[C@]4(C)[C@@]3(Cl)[C@@H](O)C[C@@]2(C)[C@@H]1C(=O)COC(=O)C(C)(C)C,inactive,12.6 µM (active),inactive,inactive,inactive,inactive,12.6 µM (active),inactive,inactive,inactive,inactive,inactive,inactive,inactive,inactive,inactive,inactive,inactive,inactive,inactive
COc1cc2nc(N(C)CCCNC(=O)[C@@H]3CCCO3)nc(N)c2cc1OC,inactive,inactive,inactive,inactive,inactive,inactive,inactive,inactive,inactive,inactive,inactive,inactive,inactive,inactive,inactive,inactive,inactive,inactive,inactive,inactive
CO/N=C(\C(=O)N[C@@H]1C(=O)N2C(C(=O)[O-])=C(C[N+]3(C)CCCC3)CS[C@@H]12)c1csc(N)n1,inactive,inactive,inactive,inactive,inactive,inactive,inactive,inactive,inactive,inactive,inactive,inactive,inactive,inactive,inactive,inactive,inactive,inactive,inactive,inactive
N[C@H](COP(=O)(O)O)C(=O)O,inactive,inactive,inactive,inactive,inactive,inactive,inactive,inactive,inactive,inactive,inactive,inactive,inactive,inactive,inactive,inactive,inactive,inactive,inactive,inactive
C=C(NC(=O)C(=C)NC(=O)c1csc(C2=N[C@@H]3c4csc(n4)[C@@H]4NC(=O)c5csc(n5)[C@@H]([C@](C)(O)[C@H](C)O)NC(=O)[C@@H]5CSC(=N5)/C(=C/C)NC(=O)[C@@H]([C@H](C)O)NC(=O)c5csc(n5)[C@]3(CC2)NC(=O)[C@@H](C)NC(=O)C(=C)NC(=O)[C@@H](C)NC(=O)[C@@H]([C@@H](C)CC)N[C@H]2C=Cc3c([C@H](C)O)cc(nc3[C@@H]2O)C(=O)O[C@H]4C)n1)C(N)=O,–,–,–,–,–,–,–,–,–,–,–,–,–,inactive,inactive,inactive,inactive,1.78 µM (active),inactive,inactive
